Key:
Experiment in all cases: PBM binding z-score (relative to random genomic background probes); higher = stronger binding; sequences stand for … in GC…GCGATTGACAGCGTAGAATGAAGG
[1] = test system: FXR:RXRa (NR concentration 270 nM, RXRa partner concentration 90 nM)
Procedure, shortened: (§1)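 Binding z-scores take random background probes as their reference. They come from custom Agilent 4×180K protein-binding microarrays incubated 1 h with ligand-free nuclear receptor dimers, with antibodies against each partner (one per run) detecting binding. Scanned fluorescence was regression-normalized.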

[2] = test system: LXRa:RXRa (NR concentration 270 nM, RXRa partner concentration 90 nM)
Procedure, shortened: as §1

[3] = test system: LXRa homodimer (NR concentration 270 nM)
Procedure, shortened: as §1

[4] = test system: LXRb:RXRa (NR concentration 270 nM, RXRa partner concentration 90 nM)
Procedure, shortened: as §1

[5] = test system: LXRb homodimer (NR concentration 270 nM)
Procedure, shortened: as §1

[6] = test system: PPARa:RXRa (NR concentration 270 nM, RXRa partner concentration 90 nM)
Procedure, shortened: as §1

[7] = test system: PPARg:RXRa (NR concentration 180 nM, RXRa partner concentration 90 nM)
Procedure, shortened: as §1

[8] = test system: PPARg:RXRa 270nM:90nM, anti-RXR (NR concentration 270 nM, RXRa partner concentration 90 nM)
Procedure, shortened: as §1

[9] = test system: PPARg:RXRa 30nM:10nM, anti-RXR (NR concentration 30 nM, RXRa partner concentration 10 nM)
Procedure, shortened: as §1

[10] = test system: PPARg:RXRa 90nM:30nM, anti-RXR (NR concentration 90 nM, RXRa partner concentration 30 nM)
Procedure, shortened: as §1

Sequence	PBM binding z-score [1]	PBM binding z-score [2]	PBM binding z-score [3]	PBM binding z-score [4]	PBM binding z-score [5]	PBM binding z-score [6]	PBM binding z-score [7]	PBM binding z-score [8]	PBM binding z-score [9]	PBM binding z-score [10]
GATTGTAGATCAAGGTTAAGAAAGACTAAGCTAA	-0.0604	0.349	-0.364	0.458	-0.63	1.72	1.47	2.51	0.605	2.28
AGAATGAGGTTATAGGTAGATCAGGGAAGAAAGT	2.06	2.1	0.425	1.89	0.41	3.67	4.23	4.73	3.33	4.47
ATATGTAGGTTATCGGGTCATTCAGTTTGCGCAT	2.98	3.41	2.11	3.16	1.34	4.62	6.73	6.32	3.96	5.64
ATCCAAAGGTCGTGAGGTGAGTATACAGAAAGGC	5.79	4.82	0.975	3.77	0.687	5.37	5.62	5.62	2.33	4.08
CGTCCAAGGTCAGCATGTCAGTGAAAGCGACGTG	5.06	3.16	-0.309	2.27	-0.251	4.07	2.43	3.09	0.443	1.45
CGTCCAAGGTCAAATGTCAGTGAAGAGATGACGG	7.54	5.76	1.47	4.6	2.22	6.09	6.34	6.37	3.35	5.7
ACTAGCAGGCCACGGGTCACTCAAGATTAGTCCG	0.933	1.15	-0.0855	1.3	-0.734	2.7	3.18	3.72	1.75	3.53
GAAACAGGGTCAAGGCCAGAGTACGCGTATTGAT	7.06	4.18	-0.0634	3.92	-0.239	6.22	6.82	6.19	3.1	5.15
CCGACCGGGGCATAAGGTTACCATAAGCCAGCCC	0.604	1.92	-0.254	0.72	-1.04	1.75	1.09	1.45	-0.188	0.731
TCTTGTAGATCAGCAGCTTAAGAAAGCTGGCCAA	-0.0933	-0.339	-0.557	-0.411	-0.692	0.41	-0.825	0.886	2.45	1.69
GCTGCTAGGTCAGGTTCGTCAGCTAACGGGTACG	1.58	0.945	-0.287	0.33	-0.46	1.6	0.685	1.21	-0.222	0.283
TCTATTAATTGAAGGGCAACCGACGAGTCCGTTT	0.489	1	1.77	0.808	0.497	1.16	0.0188	1.99	3.93	2.74
TCGAGTAGGTTAGGGGCAATCAGAATGGCGTCGA	0.369	0.37	-0.18	0.715	-0.231	1.41	1.53	2.73	1.47	2.42
TCAGACGGGTGAAGGTAACTCAGGTACGCAGTCG	0.211	1.12	-0.137	0.138	-0.885	1.02	0.625	1.66	2.83	2.17
GCAGACAGGTGAAACGCAGGTACCTCAGGGTGGC	-0.505	-0.351	-1.08	-0.737	-1.1	0.616	0.419	-0.439	-0.666	-0.889
TAGCCTAGCTCATGCGGGCCAGTATAGTGTCGGC	-2.69	-1.21	-0.957	-1.4	-1.43	-1.23	-0.395	-1.21	-0.899	-0.925
CCAGACAGGTGAAAAGTAACTCAGTCTGGTACGC	-0.306	-0.0475	-0.078	0.0504	-0.286	1.01	1.08	2.27	0.369	1.43
TCAGACAAGTGAAGGTAACTCAGGTACGCAGTCG	0.55	1.36	-0.177	0.561	-0.499	0.902	0.548	2.26	3.99	2.94
AGAGTGAGGTTATACGTAGATCAGGGAAGAAAGT	2.32	2.18	0.433	2.06	0.71	2.91	1.11	1.19	0.329	0.849
TCATATAGGTTAATGCTAGGTGAAAGTCCGATCT	1.19	2.25	0.441	1.28	0.557	2.55	2.14	3.06	3.79	3.26
CAAACTAGATCAAAGGTCAAAGTCGAGCCAACCA	5.73	5.82	5.07	5.77	3.09	6.79	11.4	10.2	11.1	11.9
CCTAGCAGGCCGATCTGGGTCACTCAAGGCTTGA	0.827	0.587	-0.575	0.613	-0.973	2.6	1.46	1.5	-0.37	0.546
AGAATGAGGTTAAGATCAGGGAAACAGAATACAT	2.37	2.14	-0.0625	1.9	-0.0135	3.67	2.46	2.54	1.11	1.75
